Assay: optical density shifts of acrAB sulA E. coli – strain DRC41, OD650, 48 h, E. coli filamentation inducer project, primary screen (AID 1152);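 further: E. coli MC1000 strain DRC41 lacking acrAB efflux pump and sulA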
Conditions: higher = more signal, called active from +8 up or from −8 down

z-score, inactive:
OCCCC1=CC(c2ccc(CN3CCCC3)cc2)N(Cc2sc3ccccc3c2Cl)CC1 (configuration not stated) -1.6
CC(C)C(CO)N1C(=O)[C@@H]2C3C(=O)OCCC/C=C\[C@H]3OC23C=CCN(C(C)(C)C)C(=O)[C@@H]13 (some centres not stated) -0.69
O=c1n(-c2ccccc2)c(=O)n2n1CC(COc1ccccc1)=C([C@H](O)CCc1ccccc1)[C@@H]2CO 2.63
CC(C)C(=C=CC[C@H](O)c1cccc(OCCO)c1)C[C@H](O)c1cc(Cl)cc(Cl)c1O 0.321
CC(C)(C)OC(=O)CC[C@]1(C(=O)NCC(O)CO)N=C(c2ccc(OCCCO)cc2)O[C@H]1c1ccccc1 (some centres not stated) 1.79
COC(=O)[C@@]1(Cc2ccccc2)[C@H]2c3cc(C(=O)N(C)C)n(CCc4ccc(O)c(OC)c4)c3C[C@H]2CN1C(=O)c1ccccc1 -0.873
C=CCNC(=O)[C@@H]1[C@H]2C(=O)O[C@H](c3ccccc3)[C@H](c3ccccc3)N2[C@H](c2ccc(O)cc2)[C@@]12C(=O)N(C(=O)OCCOC)c1ccc(C#CC3(O)CCCCCC3)cc12 2.23
CCCC[C@@H]1C[C@H]1[C@@H](NC(=O)c1cccs1)c1ccc(C(F)(F)F)cc1 -2.61
COCCOC(=O)N1C(=O)[C@@]2(c3cc(C#Cc4ccc(OC)cc4)ccc31)[C@H](c1ccccc1OCCO)N1[C@H](c3ccccc3)[C@H](c3ccccc3)OC(=O)[C@H]1[C@@H]2C(=O)N1CCCCCCC1 2.97
Cc1ccccc1C(O)C1C=CC2C(=O)N(C)C(=O)C2N1N(c1ccccc1)c1ccccc1 (configuration not stated) -0.402
Cc1ccc(S[C@]2(C(=O)NCC(F)(F)F)CC(=O)N(Cc3ccccc3C(F)(F)F)[C@@H]2c2ccc(CO)cc2I)cc1 0.637
CC(C)N1C(=O)C[C@@](C(=O)NCCCN(C)C)(c2ccc([N+](=O)[O-])cc2)[C@H]1c1ccc(CO)cc1 -0.898
CCOc1cc(C(O)C2C=CC3C(=O)N(c4ccccc4)C(=O)C3N2Nc2ccc(C#N)cc2)ccc1O (configuration not stated) -1.17
CN(C)C(=O)[C@@]1(Cc2ccccc2CN=[N+]=[N-])N=C(c2ccc(OCCCO)cc2)O[C@H]1c1ccccc1CN=[N+]=[N-] -0.395
C=CC[C@]1(C(=O)O)COC(c2ccc(OCCCO)cc2)=N1 -0.27
C=CCC(OC(C)=O)[C@@H]1[C@@H](N(Cc2cccc3ccccc23)C(=O)Cc2ccc(OC)cc2)c2cc(OCCCO)ccc2N1C(=O)c1ccc2ccccc2n1 (some centres not stated) -0.899
CCOC(=O)C[C@H]1[C@H](OC(=O)Cc2ccc3c(c2)OCO3)[C@@H](NC(=O)CC(C)C)c2cc(OCCCO)ccc2N1C(=O)Cc1ccc(OC)cc1 2.26
[N-]=[N+]=NCc1ccccc1C[C@@]1(C(=O)NCc2ccccc2)N=C(c2ccc(OCCCO)cc2)O[C@@H]1c1ccccc1N=[N+]=[N-] -0.0632
O=C1C2C=CC(C(O)c3ccc(F)cc3)N(n3cnnc3)C2C(=O)N1Cc1ccccc1 (configuration not stated) -0.792
NC(=O)NCC#Cc1ccc2c(c1)[C@]1(C(=O)N2)[C@H](C(=O)NC[C@H](O)c2ccccc2)[C@H]2C(=O)O[C@H](c3ccccc3)[C@H](c3ccccc3)N2[C@@H]1c1ccc(OCCO)cc1 0.851
O=C1O[C@H](c2ccccc2)[C@H](c2ccccc2)N2[C@H]1[C@@H](C(=O)N1CCN(c3ncccn3)CC1)[C@]1(C(=O)Nc3ccc(C#CC4(O)CCCCCC4)cc31)[C@H]2c1ccc(OCCO)cc1 -0.735
CCOc1cc(C(O)C2C=CC3C(=O)N(C)C(=O)C3N2Nc2ccccc2)ccc1O (configuration not stated) -0.353
CN(C)CCCNC(=O)[C@@H]1c2ccccc2C(=O)N(Cc2ccccc2Cl)[C@H]1c1ccc(CO)cc1 0.681
[N-]=[N+]=NCc1ccccc1[C@H]1OC(c2ccc(OCCCO)cc2)=N[C@@]1(CCS(=O)(=O)c1ccccc1)C(=O)N1CCCCC1 -0.193
O=C1NC(=O)C2C1C=CC(C(O)c1ccco1)N2Nc1ccccn1 (configuration not stated) -1.23
CCCCC(O)C1C=CC2C(=O)N(c3ccccc3)C(=O)C2N1Nc1ccc(C(C)C)cc1 (configuration not stated) -0.759
C=CC[C@@]1(C(=O)N2CCOCC2)N=C(c2ccc(OCCCO)cc2)O[C@@H]1c1ccccc1CN=[N+]=[N-] -0.124

— PubChem BioAssay
